Compound activity as filed in PubChem.
Sampled rows, rich in hits. Any-hit rate of the full collection: about 19%.
IL-1B inflam inh – qHTS for Inhibitors of Inflammasome Signaling: IL-1-beta AlphaLISA Primary Screen. THP-1 LPS/ATP IL-1B secretion, AlphaLISA, 16 h; stronger effect = lower value. AID 743279, 2014. activity change, % at 57.5 µM. 4.7% of 360,000 active; in the data active = activity change below about -50%; inconclusive = mostly about -30% to -49%
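Secreted IL-1B measured by AlphaLISA bead assay after 16 h compound exposure of THP-1 cells; compounds (final up to 57.5 uM) added 1 h before LPS (250 ng/mL) and ATP (1.25 mM) stimulation; lower signal means less secretion.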
HT1080-NT tox – qHTS for induction of synthetic lethality in tumor cells producing 2HG: qHTS for the HT-1080-NT fibrosarcoma cell line; HT-1080-NT fibrosarcoma viability, CellTiter-Glo ATP luminescence, 48 h; Potency, µM (top dose mostly 46.1 µM), for the others: at the top dose activity, negative = less viability, most hits filed as cytotoxic; 1.6% of 360,000 active;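 also: NT is the 2HG producing partner of a matched IDH1 knockdown line; potency is read from the fitted curve at half-maximal effect; 0% = DMSO-treated cells and -100% = media-only wells without cells; nearly all actives have a fitted effect of over 55% in size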
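HT-1080-NT fibrosarcoma cells (2HG-overproducing), 750 cells/well in RPMI with 5% FBS, dosed after 2 h and incubated 48 h at 37C. CellTiter-Glo luminescence normalized to DMSO and no-cell wells; concentration-response curves fitted and classed.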
DT40 TDP1 CPT – qHTS for Inhibitors of human tyrosyl-DNA phosphodiesterase 1 (TDP1): qHTS in cells in presence of CPT | chicken DT40 Tdp1-/-;hTDP1 cells + 20 nM CPT, ATP luminescence, 48 h | Potency, µM (doses to about 46.2 µM), for the others: at the highest dose activity change, negative = growth inhibition, hits mostly inhibitors | 12% of 420,000 active; also: potency is read from the fitted curve at half-maximal effect; nearly all actives have a fitted effect of over 55% in size
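Chicken DT40 Tdp1-/- cells complemented with human TDP1, 400 cells/well, exposed to compounds plus 20 nM camptothecin for at least 48 h at 37 C; viability read as ATP content by CellTiter-Glo luminescence.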
HT1080 IDH1KD tx – qHTS for induction of synthetic lethality in tumor cells producing 2HG: qHTS for the HT-1080-IDH1KD cell line; HT-1080 IDH1 knockdown viability, ATP luminescence, 48 h; Potency, µM (top dose mostly 46.1 µM), for inactives: at the highest dose activity, negative = toxicity, hits mostly cytotoxic; 2% of 360,000 active;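 also: potency is read from the fitted curve at half-maximal effect; 0% = DMSO wells and -100% = cell-free medium wells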
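Knockdown cells (IDH1KD HT-1080) received compounds 2 h after plating at 750 cells/well and were kept 48 h at 37 °C in 5% FBS RPMI. A CellTiter-Glo luminescence read gave % activity for curve fitting.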
DT40 TDP1 no CPT – qHTS for Inhibitors of human tyrosyl-DNA phosphodiesterase 1 (TDP1): qHTS in cells in absence of CPT; 15% of 420,000 active; DT40 Tdp1-/- hTDP1 cells, no CPT, ATP luminescence, 48 h; Potency, µM (titrated, usually from 46.2 µM), for the others: at the highest dose activity change, negative = growth inhibition, most hits filed as inhibitors; also: potency is read from the fitted curve at half-maximal effect; nearly all actives have a fitted effect of over 55% in size
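Stably hTDP1-transfected Tdp1-null chicken DT40 cells were treated with library compounds minus camptothecin and grown for at least 48 hr at 37 °C, after which cellular ATP was quantified by luminescence.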
Numbers without * were called inactive; i = inactive; ? = inconclusive; nt = no result shown; [ ] = dose if it differs, or a comment. Unless noted, calls follow the shape of the dose curve; as a rule, active = well fitted curve in the direction sought with a large enough effect; inconclusive = small, poorly fitted or top-dose-only effect, or another doubt; inactive = no such curve, though single readings can be large; an effect the other way counts as inactive or inconclusive. Unless noted, % is scaled to controls: 0 for no effect and ±100 for the full control effect.

SMILES	IL-1B inflam inh	HT1080-NT tox	DT40 TDP1 CPT	HT1080 IDH1KD tx	DT40 TDP1 no CPT
COc1ccc(O)c(C(=O)c2cnn(C(=O)c3cccc(S(=O)(=O)N(C)C)c3)c2)c1	0	0%	-5%	0%	-3%
COC(=O)c1ccc([C@H]2CC(=O)O2)cc1	-96*	-13%	?	-14%	?
O=C(NCCN1CCOCC1)Nc1ccc(F)cc1	18	-3%	0%	1%	15%
Cn1nc(C(=O)NNC(=O)COc2ccccc2)c2ccccc2c1=O	21	0%	?	10%	-14%
CCOc1ccccc1CN1CCN(Cc2[nH]c3ccccc3c2C)CC1CCO (configuration not stated)	-9	-17%	?	?	15µM*
COc1ccc(CNC(=O)Cn2nnc3ccccc3c2=O)cc1	0	0%	-10%	-1%	2%
CN1CCc2cc3c(cc2C(=O)Cc2ccc4c(c2C1)OCO4)OCO3	nt	nt	12%	nt	-24%
NC(=S)Cc1ccc(Cl)cc1Cl	-3	-2%	6%	-17%	5%
CC(C)C[C@H]1CNC(=O)C(=O)N1C[C@H]1CCCN1C[C@H](CC(C)C)N1C[C@H](Cc2ccccc2)N(CCc2ccccc2)C(=O)C1=O	27	12%	21µM*	21%	29µM*
O=c1ccsn1Cc1ccccc1	-101*	?	0.29µM*	23µM*	0.65µM*
Cc1ccc(C(=O)O)cc1NC(=O)CN1C(=O)C2C3c4ccccc4C(Br)(c4ccccc43)C2C1=O (configuration not stated)	-11	-1%	-6%	2%	3%
CN(CC(=O)Nc1ccc(Cl)c(C(F)(F)F)c1)C(=O)/C=C/c1cccs1	-7	-5%	?	0%	23µM*
N#C/C(=C\c1c(N2CCCCC2)nc2ccccn2c1=O)C(=O)NC1CCS(=O)(=O)C1 (configuration not stated)	-6	9%	-3%	8%	-8%
O=C(COC(=O)C1CC2C=CC1C2)Nc1ccccc1[N+](=O)[O-] (configuration not stated)	2	1%	?	7%	?
Cc1nc2c(c(C)nn2-c2ccccc2)c(C)c1CCC(=O)Nc1ccc(CN2CCCC2)cc1	-97*	15µM*	16µM*	21µM*	?
CN(c1ccccc1)S(=O)(=O)c1ccc(NC(=O)CC(=O)c2ccccc2)cc1	0	0%	?	1%	18µM*
NC(c1csc(Nc2ccccn2)n1)c1ccccc1Cl (configuration not stated)	3	-1%	?	-7%	?
C=CCC[C@@H](Cc1ccc(F)cc1)C(=O)OC[C@H](C)NC(=O)[C@@H](CC=C)CC(=O)N(CCO)Cc1ccccc1	?	-14%	?	-17%	21µM*
C=C(C)[C@@H]1CCC2(C(=O)O)CC[C@]3(C)[C@H](CC[C@@H]4[C@@]5(C)CCC(=O)C(C)(C)[C@@H]5CC[C@]43C)[C@@H]12 (some centres not stated)	54	9%	2.9µM*	11%	3.7µM*
NC(c1ccccc1)c1csc(NC(=O)NCCc2ccccc2)n1 (configuration not stated)	-63*	?	?	?	?
Cc1cc(C)n(-c2nc3ccccc3nc2Nc2cc(C(=O)O)ccc2C)n1	nt	nt	-14%	nt	-2%
COc1cccc(CN(C)C(=O)c2ccc(S(=O)(=O)N3CCCC3)cc2)c1OC	-1	6%	?	-6%	?
Cc1ccc(-c2ccc(=O)n(CC(=O)N3CCN(c4cccc(C)c4)C(C)C3)n2)cc1 (configuration not stated)	-61*	-29%	?	-20%	-22%
CCc1ccc(OCC(=O)N(Cc2ccc(OC)cc2)C2CCS(=O)(=O)C2)cc1 (configuration not stated)	nt	nt	?	nt	-23%
CCN1CCN(c2ncnc3sc4c(c23)CCC(C)C4)CC1 (configuration not stated)	2	1%	-10%	1%	-12%
SMILES	IL-1B inflam inh	HT1080-NT tox	DT40 TDP1 CPT	HT1080 IDH1KD tx	DT40 TDP1 no CPT
O=C(c1cc2ccccc2o1)n1nnc2ccccc21	13	6%	0%	4%	-20%
Cc1ccc(Cl)cc1N1CCN(CCCNC(=O)C2COc3ccccc3C2)CC1 (configuration not stated)	nt	nt	3.3µM*	nt	3.7µM*
CCc1nc2c(OCc3ccccc3C(=O)OC)cccn2c1N(C)C(=O)CC(C)C	10	9%	16µM*	1%	13µM*
CN1C(=O)N(CC(=O)N2CCN(S(=O)(=O)c3ccc(Cl)s3)CC2)C(=O)C12CCCCC2	-11	1%	?	-5%	-21%
O=C(NCc1nnc2n1CCN(Cc1cccc(C(F)(F)F)c1)CC2)c1ccncc1	nt	nt	-22%	nt	-15%
O=C(Nc1ccccc1F)Nc1cccc2ccc(O)cc12	-9	6%	16µM*	2%	16µM*
CCCn1c2ccccc2c2cnn(CC(=O)NCCN(C)C)c(=O)c21	-6	6%	-25%	20%	0%
C=CCCC(=O)N1CCCC(Cc2cccc(Cl)c2)(C(=O)OCC)C1 (configuration not stated)	-56*	-15%	?	-25%	?
COc1ccccc1N1CCN(C2CCCN(C(=O)c3oc(C)cc3C)C2)CC1 (configuration not stated)	i	-5%	-25%	-3%	?
Cc1cc(C)n(-c2nc(N(C)C)nc(N(C)C)n2)n1	4	7.1µM*	?	6.3µM*	15µM*
Cc1nc2ccccc2nc1N/N=C/c1ccc(O)cc1	5	2%	-3%	5%	0%
CC1CCN(c2nn3c(=O)c(C(=O)NCCCOC(C)C)cnc3s2)CC1	nt	nt	-19%	nt	-17%
COCCN1C(=O)c2ccccc2C1c1nc2ccccc2[nH]1 (configuration not stated)	21	27%	5%	21%	10%
COc1ccc(C2c3ccc(O)cc3Oc3ncn4nc(-c5ccco5)nc4c32)cc1OC (configuration not stated)	32	?	16µM*	18µM*	?
CCOc1ccc(NC(=O)CSc2ncc3c(n2)-c2ccc(Cl)cc2N(Cc2ccccc2)S3(=O)=O)cc1	nt	nt	-13%	nt	-4%
Cc1ccc(NC(=O)COC(=O)CCn2c(C)csc2=O)c([N+](=O)[O-])c1	-11	11%	7%	17%	-1%
CC(=O)c1ccc(N2C(=O)N(Cc3ccc(F)cc3)c3ccccc3S2(=O)=O)cc1	nt	nt	21µM*	nt	16µM*
COc1cccc2c1nc(C)c1cc(C)oc12	-2	-7%	-24%	0%	?
COc1cc(C)nc(N(Cc2ccccc2)S(=O)(=O)c2ccc(C)cc2)n1	?	-13%	?	-19%	18µM*
O=C(NCc1ccc(Cl)c(Cl)c1)c1cc(C2CCCCN2C(=O)CCc2ccccc2)on1 (configuration not stated)	-12	7%	?	10%	?
CCOC(=O)CSc1cn2c(n1)CCC2	-2	13%	-16%	8%	2%
COc1ccc(C(C(=O)NC2CCCC2)N(C(=O)c2ccoc2C)c2cc(C)cc(C)c2)cc1 (configuration not stated)	?	-17%	26µM*	-30%	29µM*
Cc1ccc(-c2nnn(CC(=O)N3CCN(c4ccccc4)CC3)n2)o1	-9	0%	-4%	13%	-3%
